# Source: PubChem BioAssay (NCATS)
# Inconclusive results are not listed. A call without a number means that no potency is given here. Activity calls are given as the source filed them. Unless noted, calls follow the shape of the dose curve; as a rule, active = well fitted inhibition curve with a large enough effect; inconclusive = small, poorly fitted or top-dose-only effect; inactive = flat fitted curve, though single readings scatter.
# Assays:
# [1] = qHTS for identification of novel therapeutic agents for treatment of microphthalmiaassociated transcription factor (MiT) renal cell carcinoma (RCC) (AID 1963991); conditions: CellTiter-Glo, 48 h, stronger effect = lower value
# Summary of the method: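 Viability of three TFE3-fusion renal carcinoma lines measured by CellTiter-Glo after 48 h treatment with each of 1912 compounds at 11 concentrations. Responses scaled between DMSO (100%) and empty wells (0%) before curve fitting.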
# [2] = qHTS drug screen for cell cycle checkpoint inhibitors in PARPi-resistant BRCA-mutant ovarian cancer cell lines. (AID 1963452; calls by dose curve); conditions: PEO1/OlaR viability, CellTiter-Glo luminescence, 96 h, stronger effect = lower value
# Summary of the method: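 PEO1, PEO4 and PEO1/OlaR ovarian cancer cells, 600 per well, exposed 96 h at 37C to a dilution series. Viability read by CellTiter-Glo luminescence, normalized to DMSO and empty wells; activity summarized as Z-AUC.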
# [3] = qHTS profiling for inhibitors of Plasmodium falciparum proliferation (AID 504749); also: nearly all actives have a fitted effect of over 60% in size; also: potency is read from the fitted curve at half-maximal effect; conditions: P. falciparum in erythrocytes, SYBR Green DNA, 72 h
# Summary of the method: (§1)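 P. falciparum-infected erythrocytes (0.3% parasitemia, 2.5% hematocrit) incubated with compound 72 h at 37 C, 5% CO2. Parasite DNA detected by SYBR Green after lysis, overnight at room temperature; normalised to 0.29 uM artemisinin and DMSO.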
# 3D7 = test: as above; conditions: P. falciparum in erythrocytes, SYBR Green DNA, 72 h; series mostly up to 28.7 µM
# Summary of the method: as §1
# AA1029 = test: as above; conditions: P. falciparum in erythrocytes, SYBR Green DNA, 72 h; series mostly up to 28.7 µM
# Summary of the method: as §1
# ATS189 = test: as above; conditions: P. falciparum in erythrocytes, SYBR Green DNA, 72 h; series mostly up to 28.7 µM
# Summary of the method: as §1
# ATS95 = test: as above; conditions: P. falciparum in erythrocytes, SYBR Green DNA, 72 h; series mostly up to 28.7 µM
# Summary of the method: as §1
# C2A = test: as above; conditions: P. falciparum in erythrocytes, SYBR Green DNA, 72 h; series mostly up to 28.7 µM
# Summary of the method: as §1
# CP185 = test: as above; conditions: P. falciparum in erythrocytes, SYBR Green DNA, 72 h; series mostly up to 28.7 µM
# Summary of the method: as §1
# CP191 = test: as above; conditions: P. falciparum in erythrocytes, SYBR Green DNA, 72 h; series mostly up to 28.7 µM
# Summary of the method: as §1
# CP192 = test: as above; conditions: P. falciparum in erythrocytes, SYBR Green DNA, 72 h; series mostly up to 28.7 µM
# Summary of the method: as §1
# CP194 = test: as above; conditions: P. falciparum in erythrocytes, SYBR Green DNA, 72 h; series mostly up to 28.7 µM
# Summary of the method: as §1
# CP201 = test: as above; conditions: P. falciparum in erythrocytes, SYBR Green DNA, 72 h; series mostly up to 28.7 µM
# Summary of the method: as §1
# CP203 = test: as above; conditions: P. falciparum in erythrocytes, SYBR Green DNA, 72 h; series mostly up to 28.7 µM
# Summary of the method: as §1
# CP211 = test: as above; conditions: P. falciparum in erythrocytes, SYBR Green DNA, 72 h; series mostly up to 28.7 µM
# Summary of the method: as §1
# CP215 = test: as above; conditions: P. falciparum in erythrocytes, SYBR Green DNA, 72 h; series mostly up to 28.7 µM
# Summary of the method: as §1
# AS120 = test: as above; conditions: P. falciparum in erythrocytes, SYBR Green DNA, 72 h; series mostly up to 28.7 µM
# Summary of the method: as §1
# CP217 = test: as above; conditions: P. falciparum in erythrocytes, SYBR Green DNA, 72 h; series mostly up to 28.7 µM
# Summary of the method: as §1
# 7G8 = test: as above; conditions: P. falciparum in erythrocytes, SYBR Green DNA, 72 h; series mostly up to 28.7 µM
# Summary of the method: as §1
# [4] = TFE3-RCC UOK109 viability, measured here: UOK109 Z-AUC
# [5] = TFE3-RCC viability, measured here: UOK124 Z-AUC
# [6] = TFE3-RCC viability, measured here: UOK145 Z-AUC
# [7] = measured here: PEO1 parental Z-AUC
# [8] = at 28.7 µM (top of the series), parasite line A
# [9] = at 28.7 µM (top of the series), parasite line B
# [10] = at 12.8 µM (top of the series), parasite line A
# [11] = at 12.8 µM (top of the series), parasite line B
compound,measurement,setting,value
CC1=C(C(=O)O)N2C(=O)[C@@H](NC(=O)C(N)c3ccccc3)[C@H]2SC1 (some centres not stated),z-score,[1]; [4],1.68
same,z-score,[1]; [5],0.228
same,z-score,[1]; [6],0.731
CCOC(=O)[C@H](CCc1ccccc1)N[C@H]1CS[C@H](c2cccs2)CN(CC(=O)O)C1=O,Z-AUC,[2],-0.655 (inactive)
same,Z-AUC,[2]; [7],-0.787
same,Z-AUC,[2]; measured here: PEO4 Z-AUC,-0.726
same,"activity, negative = inhibition",[3]; [8],-33.7% (inactive)
same,Potency,3D7,inactive
same,Potency,AA1029,inactive
same,Potency,ATS189,inactive
same,Potency,ATS95,inactive
same,Potency,C2A,inactive
same,Potency,CP185,inactive
same,Potency,CP191,inactive
same,Potency,CP192,inactive
same,Potency,CP194,inactive
same,Potency,CP201,inactive
same,Potency,CP203,inactive
same,Potency,CP211,inactive
same,Potency,CP215,inactive
COc1nc(N)nc2c1ncn2[C@@H]1O[C@H](CO)[C@@H](O)[C@@H]1O,z-score,[1]; [4],0.831
same,z-score,[1]; [5],1.01
same,z-score,[1]; [6],0.757
same,"activity, negative = inhibition",[3]; [8],-5.23% (inactive)
same,"activity, negative = inhibition",[3]; [9],-4.98% (inactive)
same,Potency,3D7,inactive
same,Potency,AA1029,inactive
same,Potency,AS120,inactive
same,Potency,ATS189,inactive
same,Potency,ATS95,inactive
same,Potency,C2A,inactive
same,Potency,CP185,inactive
same,Potency,CP191,inactive
same,Potency,CP192,inactive
same,Potency,CP194,inactive
same,Potency,CP201,inactive
same,Potency,CP203,inactive
same,Potency,CP211,inactive
same,Potency,CP215,inactive
same,Potency,CP217,inactive
Cc1onc(-c2ccccc2Cl)c1C(=O)N[C@@H]1C(=O)N2[C@@H]1SC(C)(C)[C@@H]2C(=O)O,z-score,[1]; [4],1.22
same,z-score,[1]; [5],0.834
same,z-score,[1]; [6],1.69
CNCC[C@H](Oc1cccc2ccccc12)c1cccs1,Potency,7G8,2.24 µM (active)
same,Potency,AA1029,7.08 µM (active)
same,Potency,AS120,11.2 µM (active)
same,Potency,ATS95,7.94 µM (active)
same,Potency,CP191,11.2 µM (active)
same,Potency,CP201,inactive
same,Potency,CP211,inactive
CNC(=O)c1cc(Oc2ccc(NC(=O)Nc3ccc(Cl)c(C(F)(F)F)c3)cc2)ccn1,Z-AUC,[2],0.739 (inactive)
same,Z-AUC,[2]; [7],0.309
same,Z-AUC,[2]; measured here: PEO4 Z-AUC,0.253
same,Potency,7G8,1 µM (active)
same,Potency,AS120,10 µM (active)
same,Potency,CP192,10.7 µM (active)
same,Potency,CP194,10.7 µM (active)
same,Potency,CP211,12 µM (active)
same,Potency,CP215,15.1 µM (active)
CN1CCN(c2c(F)cc3c(=O)c(C(=O)O)cn(CCF)c3c2F)CC1,z-score,[1]; [4],1.29
same,z-score,[1]; [5],-0.24
same,z-score,[1]; [6],0.785
same,"activity, negative = inhibition",[3]; [8],1.69% (inactive)
same,"activity, negative = inhibition",[3]; [9],7.79% (inactive)
same,Potency,3D7,inactive
same,Potency,7G8,inactive
same,Potency,AA1029,inactive
same,Potency,AS120,inactive
same,Potency,ATS189,inactive
same,Potency,ATS95,inactive
same,Potency,C2A,inactive
same,Potency,CP185,inactive
same,Potency,CP191,inactive
same,Potency,CP192,inactive
same,Potency,CP194,inactive
same,Potency,CP201,inactive
same,Potency,CP203,inactive
same,Potency,CP211,inactive
same,Potency,CP215,inactive
same,Potency,CP217,inactive
CC(C)(C)C(=O)OCOP(=O)(COCCn1cnc2c(N)ncnc21)OCOC(=O)C(C)(C)C,Z-AUC,[2],0.383 (inactive)
same,Z-AUC,[2]; [7],0.013
same,Z-AUC,[2]; measured here: PEO4 Z-AUC,-0.0203
same,Potency,CP194,inactive
same,Potency,CP201,inactive
same,Potency,CP211,inactive
Cc1noc(NS(=O)(=O)c2ccc(N)cc2)c1C,"activity, negative = inhibition",[3]; [8],13.7% (inactive)
same,"activity, negative = inhibition",[3]; [9],4.61% (inactive)
same,Potency,3D7,inactive
same,Potency,7G8,inactive
same,Potency,AA1029,inactive
same,Potency,AS120,inactive
same,Potency,ATS189,inactive
same,Potency,ATS95,inactive
same,Potency,C2A,inactive
same,Potency,CP185,inactive
same,Potency,CP191,inactive
same,Potency,CP192,inactive
same,Potency,CP194,inactive
same,Potency,CP201,inactive
same,Potency,CP203,inactive
same,Potency,CP211,inactive
same,Potency,CP215,inactive
same,Potency,CP217,inactive
N[C@@H](C(=O)N[C@@H]1C(=O)N2C(C(=O)O)=C(Cl)CS[C@H]12)c1ccccc1,z-score,[1]; [4],1.18
same,z-score,[1]; [5],0.137
same,z-score,[1]; [6],0.843
same,"activity, negative = inhibition",[3]; [8],10% (inactive)
same,"activity, negative = inhibition",[3]; [9],-2.02% (inactive)
same,Potency,3D7,inactive
same,Potency,7G8,inactive
same,Potency,AA1029,inactive
same,Potency,AS120,inactive
same,Potency,ATS189,inactive
same,Potency,ATS95,inactive
same,Potency,C2A,inactive
same,Potency,CP185,inactive
same,Potency,CP191,inactive
same,Potency,CP192,inactive
same,Potency,CP194,inactive
same,Potency,CP201,inactive
same,Potency,CP203,inactive
same,Potency,CP211,inactive
same,Potency,CP215,inactive
same,Potency,CP217,inactive
CN(C)CCc1c[nH]c2ccc(C[C@H]3COC(=O)N3)cc12,z-score,[1]; [4],0.402
same,z-score,[1]; [5],-0.14
same,z-score,[1]; [6],0.58
COc1ccccc1OCC(O)COC(N)=O (configuration not stated),z-score,[1]; [4],0.0196
same,z-score,[1]; [5],0.974
same,z-score,[1]; [6],0.377
COc1ccc2c(c1)c(CC(=O)OCC(=O)O)c(C)n2C(=O)c1ccc(Cl)cc1,z-score,[1]; [4],1.12
same,z-score,[1]; [5],1.19
same,z-score,[1]; [6],0.507
CCN(CC)CC#CCOC(=O)C(O)(c1ccccc1)C1CCCCC1 (configuration not stated),z-score,[1]; [4],0.714
same,z-score,[1]; [5],0.353
same,z-score,[1]; [6],0.607
CCn1cc(C(=O)O)c(=O)c2cc(F)c(N3CCNCC3)nc21,z-score,[1]; [4],0.63
same,z-score,[1]; [5],-0.25
same,z-score,[1]; [6],0.63
same,"activity, negative = inhibition",[3]; [10],-33.7% (inactive)
same,"activity, negative = inhibition",[3]; [11],-38.9% (inactive)
same,Potency,3D7,inactive
same,Potency,ATS189,inactive
same,Potency,ATS95,inactive
same,Potency,C2A,inactive
same,Potency,CP185,inactive
same,Potency,CP191,inactive
same,Potency,CP192,inactive
same,Potency,CP194,inactive
same,Potency,CP201,inactive
same,Potency,CP203,inactive
same,Potency,CP211,inactive
same,Potency,CP215,inactive
same,Potency,CP217,inactive
CCCCCCNC(=O)n1cc(F)c(=O)[nH]c1=O,Z-AUC,[2],1.08 (inactive)
same,Z-AUC,[2]; [7],0.601
same,Z-AUC,[2]; measured here: PEO4 Z-AUC,0.733
same,Potency,3D7,4.47 µM (active)
same,Potency,7G8,5.01 µM (active)
same,Potency,C2A,12.6 µM (active)
same,Potency,CP211,16.9 µM (active)
CCN(C)C(=O)Oc1cccc([C@H](C)N(C)C)c1,z-score,[1]; [4],0.893
same,z-score,[1]; [5],0.446
same,z-score,[1]; [6],1.29
same,"activity, negative = inhibition",[3]; [8],3.53% (inactive)
same,"activity, negative = inhibition",[3]; [9],1.69% (inactive)
same,Potency,3D7,inactive
same,Potency,7G8,inactive
same,Potency,AA1029,inactive
same,Potency,AS120,inactive
same,Potency,ATS189,inactive
same,Potency,ATS95,inactive
same,Potency,C2A,inactive
same,Potency,CP185,inactive
same,Potency,CP191,inactive
same,Potency,CP192,inactive
same,Potency,CP194,inactive
same,Potency,CP201,inactive
same,Potency,CP211,inactive
same,Potency,CP215,inactive
same,Potency,CP217,inactive
Cc1ccnc2c1NC(=O)c1cccnc1N2C1CC1,"activity, negative = inhibition",[3]; [8],0.983% (inactive)
same,"activity, negative = inhibition",[3]; [9],-17.2% (inactive)
same,Potency,3D7,inactive
same,Potency,AA1029,inactive
same,Potency,AS120,inactive
same,Potency,ATS189,inactive
same,Potency,ATS95,inactive
same,Potency,C2A,inactive
same,Potency,CP185,inactive
same,Potency,CP191,inactive
same,Potency,CP192,inactive
same,Potency,CP194,inactive
same,Potency,CP201,inactive
same,Potency,CP203,inactive
same,Potency,CP211,inactive
same,Potency,CP215,inactive
same,Potency,CP217,inactive
COc1cc(NS(=O)(=O)c2ccc(N)cc2)nc(OC)n1,"activity, negative = inhibition",[3]; [10],5.18% (inactive)
same,"activity, negative = inhibition",[3]; [11],-3.51% (inactive)
same,Potency,3D7,inactive
same,Potency,7G8,inactive
same,Potency,AA1029,inactive
same,Potency,AS120,inactive
same,Potency,ATS189,inactive
same,Potency,ATS95,inactive
same,Potency,C2A,inactive
same,Potency,CP185,inactive
same,Potency,CP191,inactive
same,Potency,CP192,inactive
same,Potency,CP194,inactive
same,Potency,CP201,inactive
same,Potency,CP203,inactive
same,Potency,CP211,inactive
same,Potency,CP215,inactive
same,Potency,CP217,inactive
